The results in this text go back to PubChem BioAssay.

One assay concerns the target Albumin (Bos taurus) (UniProt P02769). Briefly: bovine serum albumin binders on microarray, profiling panel, artefact control for SMM control protein annotation, biochemical, small-molecule microarray, Alexa647 label, 635/667 nm fluorescence (AID 1118).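 Further: score merges 667 nm emission intensity and signal-to-noise per printed compound spot.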 Particulars: BSA-A647 binding, fluorescence 635 nm, higher = more signal.
A short description of assay [1]: small-molecule microarray binders of probe aXIP, primary screen, biochemical, NeuroSMM set, 635/667 nm fluorescence (AID 1119).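 Further: probe is the protein aXip251-270 applied at 1 µg/mL to compound-printed slides; binding of probe to printed compounds measured as 667 nm fluorescence plus signal to noise.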 The following applies: higher = more signal, called active from +8 up or from −8 down.
Assay [2] in a line: small-molecule binders of probe aNOTCH3, primary screen, biochemical, small-molecule microarray, 635/667 nm fluorescence (AID 1120).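 Further: probe is a biotin-tagged antibody raised against NOTCH3 rather than NOTCH3 protein; score merges spot fluorescence near 667 nm with spot signal to noise.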 The following applies: higher = more signal.
A short description of assay [3]: small-molecule binders of probe aNOTCH2, primary screen, biochemical, small-molecule microarray, 635/667 nm fluorescence (AID 1121).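 Further: score merges feature fluorescence read at 667 nm with its signal to noise.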 The following applies: higher = more signal.
For assay [4], the target named is Carbonic anhydrase 2 (Homo sapiens) (UniProt P00918). Briefly: CAII small-molecule binders, profiling panel, biochemical, small-molecule microarray, Alexa647-labelled CAII (AID 1122). Particulars: CAII-A647 binding fluorescence, higher = more signal.
Assay [5] can be described thus: COS7 lysate on small-molecule microarray, probe aHis, 635 nm (AID 1123).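 Further: z-score combines 667nm fluorescence intensity with signal-to-noise per printed compound spot.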 The following applies: COS7 cell lysate, fluorescence, higher = more signal.
Assay [6] can be described thus: compound binding in COS7 lysate, probe aLAP1, primary screen, cell lysate, small-molecule microarray (AID 1124).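 Further: lysate comes from COS7 cells expressing LAP1 and is applied at 0.3 µg/mL; score merges spot fluorescence near 667 nm with signal-to-noise over triplicate slides.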 Particulars: probe aLAP1, fluorescence, higher = more signal.
For the next assay, the system named is Sam68 (KHDRBS1). Briefly: Sam68 small-molecule binders, primary screen, biochemical, small-molecule microarray, 635 nm fluorescence (AID 1125).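 Further: score merges 667 nm channel intensity with signal to noise over triplicate slides.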 The following applies: small-molecule microarray binding, higher = more signal.
For assay [7], the system named is Chordin-like protein 2 (CHRDL2). Briefly: CHRDL2 small-molecule binders, primary screen, biochemical, small-molecule microarray, 635 nm fluorescence (AID 1126).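 Further: printed compound slides probed with Chrdl2 protein at 4 µg/mL for 1 h at 4 C; score merges 667 nm emission intensity with signal to noise over three replicate slides.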 Particulars: small-molecule microarray binding, fluorescence 635 nm; higher = more signal.
Assay [8] concerns the target Concanavalin-A (Canavalia ensiformis) (UniProt P02866). Briefly: ConA small-molecule binders, primary screen, artefact control for SMM control protein annotation, biochemical, small-molecule microarray, Alexa647 label, 635 nm (AID 1127).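 Further: z combines 667 nm emission intensity with signal-to-noise across three replicate slides.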 The following applies: ConA-A647 binding fluorescence, higher = more signal.
Assay [9] is described as follows: anti-His antibody binders, primary screen, artefact control for SMM control protein annotation, biochemical, small-molecule microarray, 635 nm fluorescence (AID 1128).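 Further: score merges feature fluorescence with signal-to-noise for each printed compound spot.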 The following applies: anti-His Alexa647 antibody binding, higher = more signal.
The test system of assay [10] is Human papillomavirus type 1a E7 protein (residues 1-88). Briefly: HPV1a E7 small-molecule binders, primary screen, biochemical, small-molecule microarray, residues 1-88, 635 nm (AID 1129). The following applies: small-molecule microarray binding, fluorescence 635 nm; higher = more signal.
Assay [11] addresses Focal adhesion kinase 1 (Homo sapiens) (UniProt Q05397). Briefly: small-molecule microarray binders of FAK, primary screen, biochemical, 635/667 nm fluorescence, BSA, DTT (AID 1130).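 Further: composite of spot emission at 667 nm and signal to noise over triplicate slides.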 The following applies: PTK2 binding, 635 nm fluorescence, higher = more signal.
The test system of assay [12] is Fibrinogen (Alexa647-labelled). Briefly: fibrinogen binders on compound microarrays, profiling panel, artefact control for SMM control-protein annotation, biochemical, small-molecule microarray, 635/667 nm fluorescence (AID 1131).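 Further: z-score merges 667 nm fluorescence with per-spot signal-to-noise over triplicate slides.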 Particulars: fibrinogen-A647 binding fluorescence, higher = more signal.
The target in assay [13] is Follistatin (Homo sapiens) (UniProt P19883). Briefly: follistatin binders on small-molecule microarrays, primary screen, biochemical, small-molecule microarray, 635/667 nm fluorescence (AID 1132). Particulars: FST binding, 635 nm fluorescence, higher = more signal.
The target of assay [14] is Fibroblast growth factor 2 (Homo sapiens) (UniProt P09038). Briefly: FGF2 binders on small-molecule microarrays, primary screen, biochemical, small-molecule microarray, 635/667 nm fluorescence (AID 1133). The following applies: small-molecule microarray binding, FGF2, fluorescence 635/667; higher = more signal.
Assay [15] is described as follows: mitochondrial membrane potential change in A549 cells, profiling panel, cell-based, JC-1 fluorescence, basal, 24 h, 100 nL (AID 1138).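 Further: A549 lung adenocarcinoma cells under basal conditions with no added stimulus; test concentration not given here.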 Particulars: higher = more signal.
In the next assay the test system is Lefty1. Briefly: Lefty1 binders on small-molecule microarrays, primary screen, biochemical, small-molecule microarray, 635/667 nm fluorescence (AID 1139). The following applies: small-molecule microarray binding, fluorescence 635/667; higher = more signal.
In assay [16] the test system is wheat germ agglutinin (Triticum aestivum), Alexa647-labelled. Briefly: wheat germ agglutinin binders on compound microarrays, profiling panel, artefact control for SMM control-protein annotation, biochemical, small-molecule microarray, 635/667 nm fluorescence (AID 1140).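 Further: score merges 667 nm feature emission with signal to noise over triplicate slides.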 The following applies: WGA-A647 binding, 635 nm fluorescence, higher = more signal.
Assay [17] addresses Luciferin 4-monooxygenase (Photinus pyralis) (UniProt P08659). Briefly: firefly luciferase enzyme inhibitors, primary screen, biochemical, luminescence, purified enzyme, 2006 set (AID 1141).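 Further: cell-free assay with purified firefly luciferase at 100 ng per well in PBS; test concentration not given here.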 The following applies: SteadyGlo luminescence, 30 min, higher = more signal, called active from +8 up or from −8 down.

The source made the active and inactive calls.

Chain of Fibroblast growth factor 2 (Homo sapiens) (P09038 whole entry, looked up): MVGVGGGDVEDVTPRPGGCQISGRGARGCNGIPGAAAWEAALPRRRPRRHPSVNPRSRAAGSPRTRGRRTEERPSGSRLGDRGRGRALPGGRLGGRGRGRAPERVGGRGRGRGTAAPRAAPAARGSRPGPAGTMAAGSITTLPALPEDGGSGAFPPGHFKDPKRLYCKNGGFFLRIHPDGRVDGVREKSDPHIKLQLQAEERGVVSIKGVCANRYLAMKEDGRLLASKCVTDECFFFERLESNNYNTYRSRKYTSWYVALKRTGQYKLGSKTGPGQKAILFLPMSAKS
Chain of Luciferin 4-monooxygenase (Photinus pyralis) (P08659 whole entry, looked up): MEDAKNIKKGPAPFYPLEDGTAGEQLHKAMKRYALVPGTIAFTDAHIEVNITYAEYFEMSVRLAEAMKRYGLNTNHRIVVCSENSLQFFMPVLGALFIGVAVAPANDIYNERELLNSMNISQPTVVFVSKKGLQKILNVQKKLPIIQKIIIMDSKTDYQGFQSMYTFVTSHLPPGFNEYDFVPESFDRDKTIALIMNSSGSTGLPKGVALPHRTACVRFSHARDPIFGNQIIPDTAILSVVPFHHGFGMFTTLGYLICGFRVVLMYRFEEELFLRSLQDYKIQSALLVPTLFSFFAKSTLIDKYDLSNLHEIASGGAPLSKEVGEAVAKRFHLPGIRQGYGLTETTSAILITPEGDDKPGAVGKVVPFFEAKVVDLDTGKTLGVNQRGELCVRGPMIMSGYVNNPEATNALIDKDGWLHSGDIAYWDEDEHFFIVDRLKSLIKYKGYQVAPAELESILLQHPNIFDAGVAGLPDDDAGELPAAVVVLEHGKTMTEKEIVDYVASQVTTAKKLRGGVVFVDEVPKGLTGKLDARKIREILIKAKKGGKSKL
Chain of Albumin (Bos taurus) (P02769 whole entry, looked up): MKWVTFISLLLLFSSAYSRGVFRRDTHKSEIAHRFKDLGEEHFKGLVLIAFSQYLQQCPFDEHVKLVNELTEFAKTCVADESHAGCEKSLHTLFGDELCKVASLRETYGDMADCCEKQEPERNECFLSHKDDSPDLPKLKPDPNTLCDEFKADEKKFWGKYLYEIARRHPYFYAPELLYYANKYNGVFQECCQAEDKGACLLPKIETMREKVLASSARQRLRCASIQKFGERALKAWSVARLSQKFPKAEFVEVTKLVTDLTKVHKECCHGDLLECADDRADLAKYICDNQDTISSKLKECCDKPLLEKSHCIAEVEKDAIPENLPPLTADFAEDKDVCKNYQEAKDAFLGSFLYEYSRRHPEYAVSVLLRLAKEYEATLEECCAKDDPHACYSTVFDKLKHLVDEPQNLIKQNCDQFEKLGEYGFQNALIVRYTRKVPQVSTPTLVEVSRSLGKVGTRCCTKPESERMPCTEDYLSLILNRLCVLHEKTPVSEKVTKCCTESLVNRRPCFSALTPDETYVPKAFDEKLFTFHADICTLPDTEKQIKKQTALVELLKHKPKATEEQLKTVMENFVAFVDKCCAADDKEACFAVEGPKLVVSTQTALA
Chain of Concanavalin-A (Canavalia ensiformis) (P02866 whole entry, looked up): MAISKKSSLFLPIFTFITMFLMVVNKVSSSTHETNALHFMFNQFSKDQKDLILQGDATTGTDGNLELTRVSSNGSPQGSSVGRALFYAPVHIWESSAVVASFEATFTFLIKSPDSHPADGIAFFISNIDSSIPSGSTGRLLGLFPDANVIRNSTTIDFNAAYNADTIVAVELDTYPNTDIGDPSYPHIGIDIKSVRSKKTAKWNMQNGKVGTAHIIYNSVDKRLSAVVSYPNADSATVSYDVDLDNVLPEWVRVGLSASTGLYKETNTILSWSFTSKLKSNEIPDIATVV
Chain of Focal adhesion kinase 1 (Homo sapiens) (Q05397 whole entry, looked up): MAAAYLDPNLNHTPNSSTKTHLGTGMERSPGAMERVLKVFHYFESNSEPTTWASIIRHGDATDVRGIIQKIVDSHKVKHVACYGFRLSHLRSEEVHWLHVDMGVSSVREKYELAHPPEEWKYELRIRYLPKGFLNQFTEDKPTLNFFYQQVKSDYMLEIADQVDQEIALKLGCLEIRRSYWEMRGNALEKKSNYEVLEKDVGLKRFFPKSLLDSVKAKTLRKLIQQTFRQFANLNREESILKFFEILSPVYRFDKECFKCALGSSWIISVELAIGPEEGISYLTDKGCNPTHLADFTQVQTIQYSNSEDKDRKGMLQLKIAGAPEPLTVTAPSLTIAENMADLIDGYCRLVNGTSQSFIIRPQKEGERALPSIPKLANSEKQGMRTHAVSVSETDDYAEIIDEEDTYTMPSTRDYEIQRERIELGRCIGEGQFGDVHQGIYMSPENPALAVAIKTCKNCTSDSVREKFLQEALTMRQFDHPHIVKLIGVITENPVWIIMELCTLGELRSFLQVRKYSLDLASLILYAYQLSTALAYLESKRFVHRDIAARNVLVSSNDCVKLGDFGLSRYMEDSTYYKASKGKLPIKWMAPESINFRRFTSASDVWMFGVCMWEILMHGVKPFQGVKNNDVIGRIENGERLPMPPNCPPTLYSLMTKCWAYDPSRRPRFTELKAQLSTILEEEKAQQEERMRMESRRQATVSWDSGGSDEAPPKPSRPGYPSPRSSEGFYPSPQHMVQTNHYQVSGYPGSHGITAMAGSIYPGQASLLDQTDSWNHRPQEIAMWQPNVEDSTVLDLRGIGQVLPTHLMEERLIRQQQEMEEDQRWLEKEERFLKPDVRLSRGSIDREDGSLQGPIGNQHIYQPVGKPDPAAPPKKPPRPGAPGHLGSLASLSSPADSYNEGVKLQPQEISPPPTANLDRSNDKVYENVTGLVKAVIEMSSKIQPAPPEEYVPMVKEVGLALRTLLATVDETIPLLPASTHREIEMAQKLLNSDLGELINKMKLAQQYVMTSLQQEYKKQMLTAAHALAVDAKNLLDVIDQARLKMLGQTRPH
Chain of Follistatin (Homo sapiens) (P19883 whole entry, looked up): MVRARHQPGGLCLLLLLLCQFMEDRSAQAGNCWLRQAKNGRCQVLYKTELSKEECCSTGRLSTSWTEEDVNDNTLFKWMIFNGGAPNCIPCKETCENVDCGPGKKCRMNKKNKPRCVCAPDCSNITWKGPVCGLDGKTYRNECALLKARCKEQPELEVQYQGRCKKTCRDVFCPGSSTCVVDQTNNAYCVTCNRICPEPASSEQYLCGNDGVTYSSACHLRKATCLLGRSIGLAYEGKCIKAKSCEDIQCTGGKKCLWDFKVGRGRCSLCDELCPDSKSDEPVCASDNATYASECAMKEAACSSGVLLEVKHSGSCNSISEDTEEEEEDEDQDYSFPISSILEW

With `COc1ccc([Si](C)(C)[C@H]2[C@H](CCn3cc([C@H](O)c4ccccc4)nn3)O[C@@]3(C(=O)N(C)c4ccccc43)[C@@H]2C)cc1`, the composite z-score was 0.179 with Albumin (Bos taurus); -0.0057 in assay [2]; -0.0485 in assay [3]; 0.509 in assay [4]; 0.476 in [5]; -0.116 in assay [6]. The composite z-score in the assay on Sam68 (KHDRBS1) is 0.106; in assay [7], -0.544; in assay [8], -0.454; in [9], -0.0799; in assay [10] it was 0.0391; in [11], 0.254. Besides, the composite z-score in assay [12] is -1.37; in [13], 0.862; in assay [14], 0.322; in the assay on Lefty1, 1.23; in assay [16], -0.0898. For the same compound, in [1], the composite Z-score was 0.235 (inactive). Moreover, the z-score is 1.65 in [15] and -0.0548 (inactive) in assay [17].

For the compound `OB1C=CCC(CCc2ccccc2)O1` (stereo not given), the composite z-score with Albumin (Bos taurus) was -0.923; in [2], -0.191; in assay [3] it was -0.153; in assay [4], -0.498; in assay [5], -0.622; in assay [6] it was -0.803. The composite z-score in the assay with Sam68 (KHDRBS1) is -1.31; in [7], 0.317; in assay [8], -1.34; in [9], -0.837; in assay [10], -0.692; in assay [11], -0.153. The composite z-score in assay [12] was -0.894; in assay [13], 0.0417; in assay [14], 0.712; with Lefty1 it was -0.732; in [16], -0.477. Also, the composite Z-score in assay [1] is -0.601 (inactive). The z-score was 1.13 in [15] and -1.83 (inactive) in assay [17].

Regarding `CC(C)Cc1ccc(CN2CC[C@@H](N)C2)cc1`, the composite z-score in the assay with Albumin (Bos taurus) was -0.275; in [2], -0.152; in assay [3], -0.205; in assay [4] it was -0.501; in [5], -0.304; in assay [6], -0.485. The composite z-score in the assay with Sam68 (KHDRBS1) was -1.62; in assay [7] it was -0.629; in assay [8], -0.732; in assay [9], -0.273; in assay [10] it was -1.63; in [11] it was -0.0574. The composite z-score in assay [12] is -0.0978; in assay [13] it was -0.304; in assay [14], -0.847; in the assay with Lefty1, 0.0735; in [16], -0.314. In addition, the composite Z-score in assay [1] is -0.536 (inactive). Further, the z-score is 1.85 in assay [15] and 0.824 (inactive) in [17].

Turning to `O=C1OCCC=C[C@H]2OC34C=CCN(c5ccc(Cl)cc5)C(=O)[C@H]3N(CCCO)C(=O)[C@@H]4C12` (stereo not given in full), the composite z-score is -0.989 in the assay with Albumin (Bos taurus); -0.237 in assay [2]; -0.186 in assay [3]; 0.268 in assay [4]; -0.714 in assay [5]; 0.27 in assay [6]. Moreover, the composite z-score was -1.21 with Sam68 (KHDRBS1); -0.406 in assay [7]; -0.295 in assay [8]; -0.598 in assay [9]; -1.88 in assay [10]; -0.22 in assay [11]. For the same compound, the composite z-score was -0.867 in [12]; -0.0633 in assay [13]; -0.584 in assay [14]; 0.196 with Lefty1; -0.0198 in assay [16]. Moreover, the composite Z-score in assay [1] was -0.118 (inactive). The figures for the z-score in [15] and in assay [17] were 0.0491 and -0.352 (inactive), respectively.

On to `O=C1O[C@H](c2ccccc2)[C@H](c2ccccc2)N2[C@H]1[C@@H](C(=O)NC[C@H](O)c1ccccc1)[C@]1(C(=O)Nc3ccc(C#CC4=CCCCC4)cc31)[C@H]2c1ccccc1OCCO`, for which the composite z-score is 0.395 with Albumin (Bos taurus); 0.0527 in assay [2]; -0.0614 in assay [3]; 0.343 in assay [4]; 1.32 in assay [5]; 0.522 in assay [6]. Also, the composite z-score in the assay on Sam68 (KHDRBS1) was 1.32; in [7] it was -0.0358; in assay [8], 0.978; in assay [9], 1.24; in assay [10], 1.19; in [11], 0.661. The composite z-score in assay [12] turned out to be 0.86; in assay [13], 1.1; in [14], 0.198; in the assay with Lefty1 it was 0.632; in [16], 1.05. The composite Z-score in [1] was 0.0371 (inactive). For the same compound, the z-score in assay [15] is -1.76; in assay [17], -0.758 (inactive).

Consider `COCCOC(=O)N1C(=O)[C@@]2(c3ccccc31)[C@H](C(N)=O)[C@H]1C(=O)O[C@H](c3ccccc3)[C@H](c3ccccc3)N1[C@@H]2c1ccc(O)cc1`, for which the composite z-score is 0.737 with Albumin (Bos taurus); -0.162 in [2]; -0.104 in assay [3]; 0.54 in assay [4]; 2.37 in [5]; 0.325 in assay [6]. The composite z-score is 0.371 in the assay on Sam68 (KHDRBS1); -0.169 in [7]; 0.237 in assay [8]; 0.142 in assay [9]; 1.04 in assay [10]; 0.386 in [11]. Also, the composite z-score in assay [12] was -0.649; in assay [13], 0.412; in assay [14], -0.488; in the assay with Lefty1 it was 0.429; in assay [16], 0.839. For the same compound, the composite Z-score in [1] is 0.573 (inactive). For the same compound, the z-score in assay [15] was 0.381; in assay [17] it was -1.65 (inactive).
